Reference: PubChem BioAssay (NCI)
Compounds without any hit were thinned out: in the full panel of roughly 83,000, 20% have a hit.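 96-well plates, one dose, 48 hours. Percent growth reported; active if below 10.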 Activity calls are given as the source filed them.

system: HL-60(TB) leukemia; experiment: NCI-60 one-dose screen, 48 h (100 = growth as untreated, 0 = no growth, -100 = all killed); conditions: 10 µM unless noted

SMILES	growth
CN(C)S(=O)(=O)c1cccc(-c2nc3sc4c(c3c(=O)[nH]2)CCCC4)c1	22.3% (inactive)
Cc1ccc2c(c1)C(=O)/C(=C/c1ncc([N+](=O)[O-])n1C)O2	-13% (active)
Brc1ccc(Cn2nnnc2-c2ccn(-c3ccccc3)n2)cc1	69.1% (inactive)
C=CCOc1ccc2c(C)cc(=O)oc2c1	118% (inactive)
O=C(/C=C/c1ccco1)c1ccccc1O	92.5% (inactive)
CC(=O)c1ccc(N=C(C#N)C2=C(O)c3ccccc3C2=O)cc1	86.2% (inactive)
COc1ccc(Cn2cc(C(=O)N=Nc3c(O)[nH]c4c(C)cccc34)nn2)cc1	78.9% (inactive)
Cc1ccc(Cn2c(-c3cccs3)nc3ccccc32)cc1	122% (inactive)
COc1ccc2nc3ccccc3c(NCc3ccc(C)cc3)c2c1	0.0372% (active)
COc1cc2oc3cc(C)oc(=O)c3c2cc1OC	80.3% (inactive)
COC(=O)[C@]12CC[C@@H](C)[C@H](C)[C@@H]1C1=CC[C@@H]3[C@@]4(C)C(C#N)=CC(C)=C4CC[C@@]3(C)[C@]1(C)CC2	-19.3% (active)
CC(=O)Oc1c(C)c(OC(C)=O)c2c(c1C(C)=O)OC1CC(=O)C(C(C)=O)=C(O)C21C (stereo not given)	79.4% (inactive)
CCCCn1c(C(=O)c2c[nH]c3ccccc23)n[nH]c1=S	90.8% (inactive)
Brc1ccc(Nc2nc(Nc3cnc4ccccc4c3)c3[nH]cnc3n2)cc1	92.9% (inactive)
COc1cc(OCc2cccc(-c3ccc(C(O)c4nccs4)cc3)c2C)cc(OC)c1C=O (stereo not given)	43.5% (inactive)
